# Source: PubChem
# A selection: hits, their analogues and other compounds. The true share with any hit is near 31%.
# CYP2C9 inhib = inhibitors of human CYP2C9 | AID 777 | CYP2C9 Supersomes, luciferin-H conversion, luminescence | P11712 | 96,000 compounds, 20% hits | inhibition, % at 5 µM;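 active means blocking of liver enzyme CYP2C9 beyond about 50% at 5 µM, limit read from the data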
# CYP2C9 act = CYP2C9 (human) activation; activation factor at 5 µM; P11712; recombinant CYP2C9, luciferin-H conversion, luminescence; active compounds read high; factor 1 = untreated enzyme, 0 = blocked; AID 1024; 96,000 compounds, 1.4% hits;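 active means activation factor of 2 or more for CYP2C9 at a 5 µM dose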;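 further: 0 = sulfaphenazole-blocked wells and 1 = vehicle-only wells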
# PLAP act = activates human placental alkaline phosphatase; 96,000 compounds, 1.2% hits; AID 696; activation fold at 20 µM; P05187; purified PLAP enzyme, luminescent substrate read-out; active compounds read high; in the data active means activation fold above about 2
# Target sequence (P05187 whole entry, looked up): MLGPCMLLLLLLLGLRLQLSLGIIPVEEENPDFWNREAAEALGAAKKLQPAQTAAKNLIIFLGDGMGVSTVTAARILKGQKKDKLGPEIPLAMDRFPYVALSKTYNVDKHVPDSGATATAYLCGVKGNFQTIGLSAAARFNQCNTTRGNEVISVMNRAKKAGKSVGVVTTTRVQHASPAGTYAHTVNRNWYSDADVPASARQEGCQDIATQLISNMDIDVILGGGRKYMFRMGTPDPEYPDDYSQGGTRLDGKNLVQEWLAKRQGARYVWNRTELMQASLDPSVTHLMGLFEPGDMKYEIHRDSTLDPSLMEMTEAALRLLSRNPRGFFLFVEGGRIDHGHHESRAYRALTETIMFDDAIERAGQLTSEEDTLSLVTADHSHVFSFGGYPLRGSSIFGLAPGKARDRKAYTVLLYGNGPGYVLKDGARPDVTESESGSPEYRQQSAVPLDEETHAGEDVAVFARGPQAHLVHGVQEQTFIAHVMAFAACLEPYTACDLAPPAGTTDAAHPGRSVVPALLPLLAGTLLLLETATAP
# CYP2C19 activ = activators of human cytochrome P450 2C19; P33261; recombinant CYP2C19, luciferin-H EGE luminescence; active compounds read high; 0 = fully inhibited enzyme, 1 = untreated enzyme; activation factor at 5 µM; 96,000 tested, under 10 active;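 active means activation factor of at least 2 at 5 µM in the primary screen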;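 further: 0 = wells with 2.5 mM tranylcypromine and 1 = vehicle-only wells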
# CYP2C19 inhib = inhibitors of human CYP2C19; P33261; CYP2C19 Supersomes, luciferin-H EGE luminescence, 30 min; inhibition, % at 5 µM; 96,000 compounds, 21% hits; AID 778;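 active means CYP2C19 inhibition above a set limit at 5 µM in the primary screen, cut at about 50% in these data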;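 further: plate controls were negative control wells for no effect and 2.5 mM tranylcypromine positive control for full effect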
# * hit, by the source's call; · = no result given.
SMILES,CYP2C9 inhib,CYP2C9 act,PLAP act,CYP2C19 activ,CYP2C19 inhib
Cc1cc(C)cc(NC(=O)CN(C)S(=O)(=O)c2cccc3nsnc23)c1,54.5*,0.5,1,0.6,37.4
O=C(NCc1cccs1)c1cccc(S(=O)(=O)N2CCCCC2)c1,67.2*,0.3,0.9,0.3,75.0*
COc1ccc(/C=N/NC(=O)c2cccc([N+](=O)[O-])c2)cc1OC(=O)c1ccccc1,48.5,0.5,1.8,0.6,42.4
CC1CCN(S(=O)(=O)c2ccc3ccccc3c2)CC1,-166.6,2.7*,0.5,0.2,83.3*
O=C(Nc1ccccc1[N+](=O)[O-])C1=C(O)CCn2c1nc1ccccc12,31.2,0.7,1.1,1,2.3
CCOc1ccc2[nH]c(=O)c(C(c3nnnn3Cc3ccco3)N3CCCC(C)C3)cc2c1 (stereo not given),78.6*,0.2,1.7,0,95.9*
COc1ccc(F)cc1CN1CCN(C(=O)CCC(=O)Nc2nnc(C(C)C)s2)CC1,-6.2,1.1,1.6,1.1,-7.2
Cc1ccc(C)c(CSc2nnc(CCN)o2)c1,74.5*,0.3,0.8,0.1,90.1*
CN(C)C(=O)c1ccccc1-c1ccccc1,5.8,0.9,1.1,0.8,22.6
CC(C)CNC(=S)NC1CC2CCCC(C1)N2Cc1cccs1 (stereo not given),-2.8,1,1.3,0.6,39.2
COc1cc2c(cc1OC)CN(CC(=O)Nc1ccc(C)cc1)CC2,59.8*,0.4,1.8,0.4,64.7*
COc1ccc(-n2c(Cn3nnc4ccccc43)nnc2SCC(=O)O)cc1,-3.4,1,1,1,1.1
Cc1ccc(-n2cc(C(=O)c3ccc4ccccc4c3O)cn2)cc1,-39.1,1.4,0.9,1,-1.4
CC(=O)Nc1cc(S(=O)(=O)C(F)(F)F)ccc1Cl,-29.7,1.3,1,0.8,16.5
OCCSc1nncn1/N=C/c1c[nH]c2ccccc12,29.7,0.7,0.8,0.9,13.6
CCCC(=O)C1C(=O)CC(CC(C)SCC)CC1=O (stereo not given),28.5,0.7,1.1,0.8,16.3
CC(C)(C)n1nnnc1CN(Cc1ccc(F)cc1)Cc1ccco1,86.6*,0.1,1.5,0.1,92.8*
CCOC(=O)c1[nH]c2ccc(OC)cc2c1NC(=O)CN1CCc2ccccc2C1,81.1*,0.2,1,0.2,76.7*
CCCOC(=O)c1c(N)sc2c1CCC2,50.0*,0.5,1.6,0.6,42.7
CC(/C=N/n1c(C2CCCCC2)n[nH]c1=S)=C\c1ccccc1,61.2*,0.4,1.2,0.6,38.5
Cc1ccc(NC(=O)CSCCc2ccccn2)nc1,9.0,0.9,1.1,0.9,6.3
CCCCC(CCC(=O)Nc1nccs1)C(=O)O (stereo not given),2.5,1,0.9,0.9,7.1
CC1(C)N=C(c2ccc(Cl)cc2)C(=O)N1,34.5,0.7,1,0.1,87.4*
O=C(COC(=O)c1cc(S(=O)(=O)N2CCOCC2)c(Cl)cc1Cl)Nc1ncc(C(F)(F)F)cc1Cl,6.1,0.9,1,1,2.9
c1coc(CNCC2OCCc3ccccc32)c1 (stereo not given),-11.4,1.1,1,0.5,46.2
SMILES,CYP2C9 inhib,CYP2C9 act,PLAP act,CYP2C19 activ,CYP2C19 inhib
Oc1cccc(Nc2nc(NCC3CCCO3)c3ccccc3n2)c1 (stereo not given),60.1*,0.4,0.9,0.5,50.7*
CCOC(=O)Cc1csc(NS(=O)(=O)c2ccc(F)cc2)n1,50.4*,0.5,1.1,1,1.5
CC(C)(C)n1nnnc1C(c1ccccc1F)N(Cc1ccco1)CC1CCCO1 (stereo not given),70.7*,0.3,1.7,0.7,30.1
Cn1c(SCC(=O)Nc2ccc(F)cc2F)nnc1-c1cccnc1,19.1,0.8,0.9,0.9,11.6
CCc1cc(=O)oc2cc(OCC(N)=O)c(Cl)cc12,-6.3,1.1,0.7,1,-4.5
O=C(COc1ccc(Cl)cc1Cl)N(Cc1ccco1)C1CCS(=O)(=O)C1 (stereo not given),27.5,0.7,1.2,0.7,30.6
Cc1nnc(-c2ccccc2)c[n+]1[O-],-35.0,1.4,0.8,1.3,-27.2
O=C(NN1C(=O)c2ccc3c4c(ccc(c24)C1=O)CC3)c1ccc(Br)cc1,-251.9,3.5*,1.1,1.1,-13.5
CC1(C)N(OCc2ccccc2)C(=O)C(=O)N(OCc2ccccc2)C1(C)C,0.6,1,0.9,1,1.2
CCn1c(SCC(=O)NCc2ccco2)nc2cccnc21,-30.9,1.3,0.9,0.9,7.1
C/C(=N\N1CCN(C2c3ccccc3-c3ccccc32)CC1)c1cccnc1,72.9*,0.3,1.2,0.3,65.7*
CCNc1nc(N2CCOCC2)nc(N(c2ccccc2)c2ccccc2)n1,4.1,1,1.1,1,1.2
COc1ccc(C(=O)N2CCSC2=S)cc1OC,-111.5,2.1*,1,1,3.4
Cc1nc2ccccc2c2nc3ccccc3n12,57.8*,0.4,1,0.6,40.4
CCOCCn1c(N2CCN(c3ccc(OC)cc3)CC2)nc2c1c(=O)[nH]c(=O)n2C,23.9,0.8,1.4,0.9,11.5
Cc1cccc(N2CCN(c3nnnn3-c3ccccc3)CC2C)c1 (stereo not given),88.4*,0.1,1.3,0,100.0*
CCN1CCCC1CNC(=O)CN1C(=O)COc2ccc(C)cc21 (stereo not given),-2.4,1,1.1,1,-0.9
O=C(O)C1C2C=CC(C2)C1C(=O)Nc1ccc(C(=O)N2CCCCC2)c(Cl)c1 (stereo not given),-22.6,1.2,1.1,1,-0.3
CN1CCc2nc(SCCOc3ccccc3)c(C#N)cc2C1,48.7,0.5,1.1,0.1,91.2*
Cc1noc(C)c1COc1cccc(C(=O)NCc2cccc(Cl)c2)c1,51.5*,0.5,1.1,0.6,41.9
O=C(CSc1ncnc2c1oc1ccccc12)NCc1ccco1,59.8*,0.4,1,0.8,17.3
O=C(Nc1ccc(Cl)c(Cl)c1)N(CCCN1CCOCC1)Cc1cccs1,84.3*,0.2,1.5,0.1,88.7*
Cc1nnc2ccc(N3CCN(c4cccc(C(F)(F)F)c4)CC3)nn12,15.5,0.8,1.4,0.7,29.0
Cn1c(=O)oc2cc(S(=O)(=O)N3CCCC(C(=O)N4CCc5ccccc5C4)C3)ccc21 (stereo not given),47.6,0.5,1.6,0.1,91.4*
CCSC(=O)N(CC)CC(=O)Nc1c(CC)cccc1CC,27.6,0.7,0.8,0.6,41.8
Cc1cc(NC(=O)CSc2nc(C(C)C)nc3sc4c(c23)CCCC4)no1,75.6*,0.2,0.8,0.2,79.7*
O=C(c1ccc2snnc2c1)N1CCN(c2ccccc2)CC1,65.2*,0.3,1.5,0,100.0*
